Molecules are shown by their SMILES. Entries with a potency or affinity are not part of this list. The source made the active and inactive calls.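 The calls were made as follows: active = viability loss with fitted half-maximal dose at or below ten times the top valid dose; inconclusive = flat loss of 30 to 70 percent, or a poor fit; inactive = flat within 30 percent, weak potency, or rising signal.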

The experiment is described as follows: viability loss in BJeLR (HRASV12) cells, primary screen, Ras selective lethality project, cell-based, Alamar Blue, dry powder (AID 493045). The note with it: BJeLR (HRASV12) fibroblasts viability, 48 h; series mostly up to 45 µM; activity change, negative = viability loss: at the top concentration.
On to `COCC(=O)N(c1ccc(OC)c(Cl)c1)C(C(=O)NCCc1ccccc1)c1cccs1` (stereo unspecified), for which the “activity change, negative = viability loss” value is 1.62% (inactive). As for `COc1ccc(N(C(=O)[C@@H](C)Cl)C(C(=O)NCCc2ccccc2)c2cccs2)cc1Cl` (stereo partly specified), the figure is -1.18% (inactive); as for `CCC(=O)N(c1ccc(OC)c(Cl)c1)C(C(=O)NCCc1ccccc1)c1cccs1` (stereo unspecified), 0.399% (inactive); as for `O=C(c1[nH]ncc1[N+](=O)[O-])N1CCN(C(c2ccccc2)c2ccccc2)CC1`, 0.972% (inactive). For the compound `COc1ccc(N(C(=O)CO)C(C(=O)NCCc2ccccc2)c2cccs2)cc1Cl` (stereo unspecified), the “activity change, negative = viability loss” value was 4.42% (inactive). Under `COc1ccc(N(C(=O)CSc2ncccn2)C(C(=O)NCCc2ccccc2)c2cccs2)cc1Cl` (stereo unspecified) stands 13.6% [at 38 µM] (inactive).

The record behind these values is PubChem BioAssay AID493045 (Broad Institute, 2011).
